Where “and” joins values, the source holds several entries; their conditions need not be identical. Equal values may be shown once. Among all 5,500 compounds or so, about 2,000 (36%) were called active. Inconclusive results (about 18%) are left out. Cut-off read from the data, not from the text of the source: active = normalized growth mostly below about 0.91 (no sharp cut-off); inconclusive = no clear call, values can overlap the other calls; inactive = mostly above about 0.92. This is one part of the list.
Assay: chemical genetic growth profiling, strain panel (AID 1159580);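 note: tested at 20 µM; growth read once vehicle control cultures reached saturation at 30 °C; 1 = growth at the plate median or of vehicle wells; lower values mean less growth of the strain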
Settings: growth OD

Measured: normalized growth

NNc1nncc2ccccc12
inactive: S. cerevisiae deletion strains, locus YJR066W, strain TOR1, active compounds read low 0.919 | S. cerevisiae deletion strains, locus YJR075W, strain HOC1, active compounds read low 0.996 | S. cerevisiae deletion strains, locus YKL009W, strain mrt4, active compounds read low 0.96 | S. cerevisiae deletion strains, locus YKL068W, active compounds read low 0.997 | S. cerevisiae deletion strains, locus YKL085W, strain MDH1 (second series), active compounds read low 0.989 | S. cerevisiae deletion strains, locus YKL085W, strain MDH1, active compounds read low 0.989 | S. cerevisiae deletion strains, locus YKL160W, strain elf1, active compounds read low 0.995 | S. cerevisiae deletion strains, locus YKL190W, strain CNB1, active compounds read low 1 | S. cerevisiae deletion strains, locus YKR001C, strain vps1, active compounds read low 1 | S. cerevisiae deletion strains, locus YKR026C, strain gcn3, active compounds read low 0.998 | S. cerevisiae deletion strains, locus YKR091W, strain srl3, active compounds read low 0.997 | S. cerevisiae deletion strains, locus YLL001W, strain dnm1, active compounds read low 0.979 | S. cerevisiae deletion strains, locus YLL026W, active compounds read low 1 | S. cerevisiae deletion strains, locus YLL041C, strain sdh2, active compounds read low 0.994 | S. cerevisiae deletion strains, locus YLR027C, strain aat2, active compounds read low 1 | S. cerevisiae deletion strains, locus YLR039C, strain RIC1, active compounds read low 0.989 | S. cerevisiae deletion strains, locus YLR058C, strain SHM2, active compounds read low 1.01 | S. cerevisiae deletion strains, locus YLR102C, strain apc9, active compounds read low 0.991 | S. cerevisiae deletion strains, locus YLR113W, strain HOG1, active compounds read low 1.06 | S. cerevisiae deletion strains, locus YLR221C, strain rsa3, active compounds read low 0.969 | S. cerevisiae deletion strains, locus YLR258W, strain gsy2, active compounds read low 0.991 | S. cerevisiae deletion strains, locus YLR262C, strain YPT6 (second series), active compounds read low 1 | S. cerevisiae deletion strains, locus YLR262C, strain YPT6, active compounds read low 1.07 | S. cerevisiae deletion strains, locus YLR268W, strain sec22, active compounds read low 0.954 | S. cerevisiae deletion strains, locus YLR320W, strain mms22, active compounds read low 0.991 | S. cerevisiae deletion strains, locus YLR330W, strain CHS5, active compounds read low 1.01 | S. cerevisiae deletion strains, locus YLR342W, strain FKS1 (second series), active compounds read low 0.934 | S. cerevisiae deletion strains, locus YLR342W, strain FKS1, active compounds read low 1.01 | S. cerevisiae deletion strains, locus YLR357W, strain rsc2, active compounds read low 0.981 | S. cerevisiae deletion strains, locus YLR370C, strain arc18, active compounds read low 0.977 | S. cerevisiae deletion strains, locus YLR371W, strain rom2, active compounds read low 0.989 | S. cerevisiae deletion strains, locus YLR384C, strain iki3, active compounds read low 0.985 | S. cerevisiae deletion strains, locus YLR418C, strain cdc73, active compounds read low 0.96 | S. cerevisiae deletion strains, locus YML016C, strain PPZ1, active compounds read low 0.995 | S. cerevisiae deletion strains, locus YML032C, strain rad52, active compounds read low 0.985 | S. cerevisiae deletion strains, locus YML120C, strain ndi1, active compounds read low 0.981 | S. cerevisiae deletion strains, locus YML124C, strain tub3, active compounds read low 0.996 | S. cerevisiae deletion strains, locus YMR058W, strain fet3, active compounds read low 0.996 | S. cerevisiae deletion strains, locus YMR078C, strain ctf18, active compounds read low 0.993 | S. cerevisiae deletion strains, locus YMR125W, strain sto1, active compounds read low 1.01 | S. cerevisiae deletion strains, locus YMR129W, active compounds read low 0.996 | S. cerevisiae deletion strains, locus YMR205C, strain PFK2, active compounds read low 0.998 | S. cerevisiae deletion strains, locus YMR223W, strain ubp8, active compounds read low 0.975 | S. cerevisiae deletion strains, locus YMR231W, strain pep5, active compounds read low 0.995 | S. cerevisiae deletion strains, locus YMR263W, strain SAP30, active compounds read low 1 | S. cerevisiae deletion strains, locus YMR307W, strain GAS1, active compounds read low 1.02 and 0.998 | S. cerevisiae deletion strains, locus YNL067W, strain RPL9B, active compounds read low 1.01 | S. cerevisiae deletion strains, locus YNL071W, strain lat1, active compounds read low 1.01 | S. cerevisiae deletion strains, locus YNL153C, strain GIM3, active compounds read low 0.986 and 0.997 | S. cerevisiae deletion strains, locus YNL175C, strain NOP13, active compounds read low 1.01 | S. cerevisiae deletion strains, locus YNL183C, strain NPR1, active compounds read low 0.945 | S. cerevisiae deletion strains, locus YNL197C, strain WHI3, active compounds read low 1.01 | S. cerevisiae deletion strains, locus YNL209W, strain ssb2, active compounds read low 0.99 | S. cerevisiae deletion strains, locus YNL224C, strain SQS1, active compounds read low 1.03 | S. cerevisiae deletion strains, locus YNL233W, strain BNI4, active compounds read low 0.997 | S. cerevisiae deletion strains, locus YNL248C, strain rpa49, active compounds read low 1.03 | S. cerevisiae deletion strains, locus YNL250W, strain rad50, active compounds read low 0.988 | S. cerevisiae deletion strains, locus YNL271C, strain bni1, active compounds read low 0.993 | S. cerevisiae deletion strains, locus YNL298W, strain CLA4, active compounds read low 0.986 | S. cerevisiae deletion strains, locus YNL307C, strain MCK1, active compounds read low 0.991 | S. cerevisiae deletion strains, locus YNL322C, strain KRE1 (second series), active compounds read low 0.98 | S. cerevisiae deletion strains, locus YNR049C, strain mso1, active compounds read low 0.999 | S. cerevisiae deletion strains, locus YNR052C, strain pop2, active compounds read low 0.985 | S. cerevisiae deletion strains, locus YOL012C, strain htz1 1.31 | S. cerevisiae deletion strains, locus YOL147C, strain pex11, active compounds read low 1 | S. cerevisiae deletion strains, locus YOR001W, strain rrp6, active compounds read low 0.995 | S. cerevisiae deletion strains, locus YOR061W, strain CKA2, active compounds read low 1.01 | S. cerevisiae deletion strains, locus YOR069W, strain VPS5, active compounds read low 1 | S. cerevisiae deletion strains, locus YOR070C, strain gyp1, active compounds read low 0.998 | S. cerevisiae deletion strains, locus YOR080W, strain dia2, active compounds read low 0.997 | S. cerevisiae deletion strains, locus YOR083W, strain WHI5 (second series), active compounds read low 1.03 | S. cerevisiae deletion strains, locus YOR083W, strain WHI5, active compounds read low 1.01 | S. cerevisiae deletion strains, locus YOR106W, strain vam3, active compounds read low 1 | S. cerevisiae deletion strains, locus YOR136W, strain idh2, active compounds read low 0.988 | S. cerevisiae deletion strains, locus YOR144C, strain elg1, active compounds read low 1 | S. cerevisiae deletion strains, locus YOR184W, strain ser1, active compounds read low 0.958 | S. cerevisiae deletion strains, locus YOR231W, strain MKK1, active compounds read low 1.02 | S. cerevisiae deletion strains, locus YOR265W, strain rbl2, active compounds read low 0.989 | S. cerevisiae deletion strains, locus YOR270C, strain vph1, active compounds read low 0.996 | S. cerevisiae deletion strains, locus YOR290C, strain snf2, active compounds read low 0.942 | S. cerevisiae deletion strains, locus YOR316C, strain cot1, active compounds read low 1 | S. cerevisiae deletion strains, locus YPL051W, strain arl3, active compounds read low 1 | S. cerevisiae deletion strains, locus YPL055C, strain LGE1, active compounds read low 1 | S. cerevisiae deletion strains, locus YPL078C, strain atp4, active compounds read low 0.991 | S. cerevisiae deletion strains, locus YPL106C, strain sse1, active compounds read low 0.941 | S. cerevisiae deletion strains, locus YPL240C, strain hsp82, active compounds read low 0.987 | S. cerevisiae deletion strains, locus YPL241C, strain CIN2, active compounds read low 0.998 | S. cerevisiae deletion strains, locus YPL256C, strain CLN2, active compounds read low 1.04 | S. cerevisiae deletion strains, locus YPR119W, strain clb2, active compounds read low 1 | S. cerevisiae deletion strains, locus YPR141C, strain kar3, active compounds read low 1.01 | S. cerevisiae deletion strains, locus YPR163C, strain tif3, active compounds read low 1.01 | S. cerevisiae deletion strains, locus YPR167C, strain met16, active compounds read low 0.995 | S. cerevisiae deletion strains, strain wtn01, active compounds read low 0.965 | S. cerevisiae strains, strain wild type, active compounds read low 1.01

From PubChem BioAssay AID1159580 (chemical genetic matrix, 2015)
